Out of some 85,000 compounds screened, about 440 (0.52%) showed an effect of 50% or more. The sample holds strong results, similar compounds and a random draw of the others, so the mix is not that of the screen.
Test: In vitro enzyme assay to detect hydrolysis of chlorophenol red-beta-D-[…] directly proportional to the number of Toxoplasma stably expressing beta-galactosidase
Format: functional, organism-based, Toxoplasma gondii
Parameters: scale not given: in the data most compounds retested in dose-response had high values

## CC(C)(C)CCOc1cnccc1CN
50 µM
  Percent Effect: 14.78%

## COc1ccc(Cl)cc1CNCCSc1nnnn1C
50 µM
  Percent Effect: -8.775%

## O=C1CCOc2cc(O)c(F)cc21
50 µM
  Percent Effect: -11.53%

## O=C(Nc1nc2c(s1)CN(C(=O)NCc1cccs1)CC2)C1CC1
10 µM
  Percent Effect: 2.193%

## CCNC(=O)c1nnn(Cc2ccccc2)c1OC
10 µM
  Percent Effect: -0.1195%

## CN1CCN(Cc2nccn2C)[C@H]2CS(=O)(=O)C[C@H]21
50 µM
  Percent Effect: 0.771%

## COCCN(CCC#N)S(=O)(=O)c1ncn(C)c1Cl
50 µM
  Percent Effect: 2.241%

## CSCCCNC(=O)Nc1ncnn1C
50 µM
  Percent Effect: -6.612%

## CC(C)COC1CCN(S(=O)(=O)N2CCCC2)CC1
50 µM
  Percent Effect: 99.18%

## CC(C)(C(=O)OCC(N)=O)c1ccccc1
50 µM
  Percent Effect: 2.133%

## O=S(=O)(c1ccc2c(c1)OCCO2)N1CCCNCC1
50 µM
  Percent Effect: 3.594%

## CC1Cc2cc(CO)ccc2O1 (configuration not stated)
50 µM
  Percent Effect: -10.07%

## Cc1cc(NCCO)nc2ccccc12
50 µM
  Percent Effect: -2.255%

## COc1ccnc(N2CCC(F)(CO)C2)n1 (configuration not stated)
50 µM
  Percent Effect: 3.064%

## CC(=O)NCCNC(=O)c1cc(Cl)c(Cl)n1C
50 µM
  Percent Effect: -20.76%

## Cc1cc(C(=O)NCCc2noc(C3CC3)n2)nn1C
50 µM
  Percent Effect: 97.7%

## COCC(=O)N1C[C@@H](OCc2ccncc2)[C@@H]2OCCC[C@@H]21.O=C(O)C(F)(F)F
10 µM
  Percent Effect: 64.14%

## O=C(NCc1c[nH]nn1)C1(Cc2ccccc2)CCC1
50 µM
  Percent Effect: -1.868%

## Cn1cc(-c2cnc(N3CCCC3)nc2)cc1C(=O)O
10 µM
  Percent Effect: -6.676%

## CC(C)C(NC(=O)Cn1cnnn1)c1cccs1 (configuration not stated)
50 µM
  Percent Effect: 19.15%

## CC(=O)Nc1cccc([C@H]2C[C@@H](NC(C)=O)CCO2)c1
10 µM
  Percent Effect: -4.369%

## CCc1cc(=O)[nH]c(-n2nc(C3CC3)cc2NC(=O)C2CC2)n1
10 µM
  Percent Effect: 96.09%

## O=C(O)C(F)(F)F.O=C([C@H]1CN(Cc2ccc(F)cc2)C[C@H]2OCC[C@@H]12)N1CCCO1
10 µM
  Percent Effect: 0.4926%

## CCCNC(=O)C1CCCN1 (configuration not stated)
50 µM
  Percent Effect: 2.398%

## CCC(C)NC(=O)NC1CCN(c2ccccn2)CC1 (configuration not stated)
50 µM
  Percent Effect: -18.28%

## COc1ccc(S(=O)(=O)N2C[C@H]3CNC[C@@H](C2)O3)cc1
50 µM
  Percent Effect: -2.543%

## CC(=O)N[C@H]1CCO[C@@H](c2cccc(NC(=O)c3ccc(=O)[nH]n3)c2)C1
10 µM
  Percent Effect: 71.09%

## N#Cc1ccc(CN2CCNC(=O)C2c2cccs2)cc1 (configuration not stated)
10 µM
  Percent Effect: 7.265%

## CCOCCCNC(=O)c1cn(CC)nc1C
10 µM
  Percent Effect: 0.2391%

## CCCOc1ccccc1CCCNc1ncnc2oc(C)nc12
10 µM
  Percent Effect: 12.3%

## CN(C)CC(C)(C)CN1CCC(c2ccnc(-c3cccc(O)c3)c2)C1 (configuration not stated)
10 µM
  Percent Effect: 7.739%

## CC(C)(C)OC(=O)NC[C@@H]1CCC[C@H]1N
50 µM
  Percent Effect: -4.138%

## O=C(NCCc1nnc[nH]1)C1SCCc2ccccc21 (configuration not stated)
50 µM
  Percent Effect: -20.61%

## Cc1cc(C)n(CC(=O)NCCc2ccc[nH]2)n1
50 µM
  Percent Effect: -10.28%

## O=C(NCCSCc1cccc(Cl)c1)C1CNCCO1 (configuration not stated)
50 µM
  Percent Effect: 4.575%

## NC(=O)Cn1cc(NC(=O)N2CCCC(O)C2)cn1 (configuration not stated)
10 µM
  Percent Effect: -5.248%

## CC(C)COCCC(=O)Nc1nccs1
50 µM
  Percent Effect: 97.25%

## Cc1cc(C(=O)N2CCN(c3nc4c(C)cccc4s3)CC2)no1
10 µM
  Percent Effect: 11.62%

## CCc1nc(NCc2ccccn2)c2c(n1)c(C)nn2C
10 µM
  Percent Effect: 20.03%

## CCN(CC)C(=O)c1nnn(Cc2ccccc2)c1OC
10 µM
  Percent Effect: -3.108%

## COC(=O)c1ccc(NCC(=O)N2CCCCC2)cc1
50 µM
  Percent Effect: -5.615%

## Cc1nnc2n1CCC(NC(=O)c1cnccn1)CC2 (configuration not stated)
50 µM
  Percent Effect: 2.489%

## COc1cc2cc(C(=O)NC(C)C(=O)O)n(C)c2c(OC)c1OC (configuration not stated)
10 µM
  Percent Effect: 17.43%

## Cn1nc(C(=O)NC2CC2)cc1NC(=O)C1CC1
10 µM
  Percent Effect: -1.586%

## CC(=O)c1cccc(NS(=O)(=O)c2cc(C)c(C(=O)O)s2)c1
10 µM
  Percent Effect: -0.4058%

## NC(=O)N1CCCCCC1C1CCNCC1 (configuration not stated)
50 µM
  Percent Effect: 99.53%

## Cc1cc(NC(=O)C(C)N(C)Cc2cc(C)on2)on1 (configuration not stated)
50 µM
  Percent Effect: 5.589%

## Cn1nnc2c(N3CCCCC3)ncnc21
50 µM
  Percent Effect: -0.3233%

## CCCc1nc2c(c(C)c(C)n2Cc2ccccn2)c(N)c1CC
10 µM
  Percent Effect: 74.72%

## O=C(NCCn1cnc(C2CCCC2)cc1=O)c1ccc(=O)[nH]n1
10 µM
  Percent Effect: -2.574%

## O=C(NCc1n[nH]c(=O)[nH]1)C1COc2ccccc21 (configuration not stated)
50 µM
  Percent Effect: -1.703%

## CC(=O)c1c[nH]c(C(=O)NCc2cccnc2)c1
50 µM
  Percent Effect: 0.2894%

## CSCC[C@H](N)C(=O)N(C)Cc1ncc(Cl)n1C
50 µM
  Percent Effect: -3.024%

## O=C(CN1CCCCC1)N1CCCCC1
50 µM
  Percent Effect: 1.789%

## CN(C)C(=O)N1CC2(CCOCC2)c2cc(NS(=O)(=O)C3CC3)ccc21
10 µM
  Percent Effect: -3.564%

## CSCC(=O)NC(C1CCNCC1)[C@H]1C[C@@H](O)C1 (some centres not stated)
50 µM
  Percent Effect: 54.38%

## CC1(C)CN(c2nccnc2C#N)CCS1(=O)=O
50 µM
  Percent Effect: -1.06%

## CC1c2ccsc2CCN1CCC(=O)NC(N)=O (configuration not stated)
50 µM
  Percent Effect: -3.706%

## O=C(Nc1nccs1)c1csc(NC2CCCC2)n1
10 µM
  Percent Effect: 94.63%

## CNC(=O)CCSc1ccc2c(c1)OCCO2
50 µM
  Percent Effect: 0.7135%

## CN(Cc1noc(C2CC2)n1)C1CCN(Cc2ccc(F)c(F)c2)C1 (configuration not stated)
10 µM
  Percent Effect: 1.098%

## CN1CCC(NCC(O)c2cccc(OCc3ccccc3)c2)CC1 (configuration not stated)
10 µM
  Percent Effect: 74.89%

## Cc1ccc(F)cc1S(=O)(=O)N1C[C@H](C2CC2)[C@@H](N)C1
50 µM
  Percent Effect: 98.86%

## Cc1ccc(C(CCNCCCN(C)C)C2CCOC(C)(C)C2)cc1.O=C(O)C(=O)O (configuration not stated)
10 µM
  Percent Effect: 86.28%

## CCNC(=O)N1CCNCC1
50 µM
  Percent Effect: 13.83%

## COc1c(N)c(C)nn1C
50 µM
  Percent Effect: 95.49%

## CCNC(=O)C(C)N (configuration not stated)
50 µM
  Percent Effect: -4.292%

## CC(C)n1cc(S(=O)(=O)N2CCSCC2)cn1
10 µM
  Percent Effect: 32.53%

## CN1CCCN(C(=O)c2ccc(N(C)C)cc2F)CC1
50 µM
  Percent Effect: -3.403%

## O=C(NCC(O)C1CC1)c1cccnc1C(F)(F)F (configuration not stated)
50 µM
  Percent Effect: -5.668%

## CN(C)S(=O)(=O)N1CC(=O)NCC1(C)C
50 µM
  Percent Effect: 14.19%

## O=S(=O)(NC1CC1)C1CCN(CCc2ccccn2)C1 (configuration not stated)
50 µM
  Percent Effect: 5.549%

## CCc1ccc(CN2CCOCC(CO)C2)nc1 (configuration not stated)
50 µM
  Percent Effect: 13.26%

## CNC(=O)CN1CCCC(CO)(CCCOC)C1 (configuration not stated)
50 µM
  Percent Effect: 5.203%

## O=C1COCC(Cc2ccccc2)N1 (configuration not stated)
50 µM
  Percent Effect: -23.94%

## CCC(OCCO)c1ccccc1 (configuration not stated)
50 µM
  Percent Effect: -3.537%

## COC(=O)CNc1ccc2ccn(C)c(=O)c2c1
50 µM
  Percent Effect: -16.28%

## CCn1cc(S(=O)(=O)NCC2CCN(C3CC3)C2)cn1 (configuration not stated)
50 µM
  Percent Effect: 3.955%

## N#CCCN(CCC#N)Cc1ccc(Br)c2cccnc12
10 µM
  Percent Effect: 11.15%

## O=C(N[C@@H]1CNC[C@H]1CO)C1CCC1
50 µM
  Percent Effect: -0.2309%

## CCN(CC)C(=O)C(C)NC(=O)c1cc(C#N)c[nH]1 (configuration not stated)
50 µM
  Percent Effect: -1.389%

## CSc1ccc(CNc2ccn(CCC(N)=O)n2)cc1
50 µM
  Percent Effect: -4.331%

## Cc1ccc(C(=O)Nc2c(C(=O)N(C)C)nn(C)c2C)cc1
10 µM
  Percent Effect: 18.52%

## CCN(CC)c1nc(Nc2cccc(C(C)O)c2)nc2ccccc12 (configuration not stated)
10 µM
  Percent Effect: 95.47%

## NCC1Cc2cc(Oc3cc(F)c(CN4CCCC4)c(F)c3)ccc2O1 (configuration not stated)
10 µM
  Percent Effect: 54.73%

## CCc1ccc(CN(CCCn2ccnc2)Cc2ccc(C)s2)o1.O=C(O)CC(O)(CC(=O)O)C(=O)O
10 µM
  Percent Effect: 5.317%

## OCC1(O)CCN(Cc2cc3ccccc3s2)C1 (configuration not stated)
50 µM
  Percent Effect: 15.65%

## N#Cc1ccc(C(=O)NCCCc2csc(N)n2)cn1
50 µM
  Percent Effect: 3.81%

## O=C(c1cc(Cl)ccc1O)N1CCOCC1
50 µM
  Percent Effect: 6.297%

## N#CCCCn1ccccc1=O
50 µM
  Percent Effect: -0.4771%

## CN1CCOC(C(=O)N(C)Cc2cccc(O)c2)C1 (configuration not stated)
50 µM
  Percent Effect: -4.809%

## NCC(=O)c1ccncc1
50 µM
  Percent Effect: -6.113%

## COc1cccc(-c2noc(C3CCN(Cc4ccccc4C)C3)n2)c1.Cl (configuration not stated)
10 µM
  Percent Effect: 42.09%

## O=C(c1cnn(-c2ccccc2)c1)N1CCCCC1
50 µM
  Percent Effect: -4.798%

## CS(=O)(=O)NCC(=O)NCc1cnn2ccccc12
50 µM
  Percent Effect: -11.78%

## NCC(=O)N1CCCC(CCc2ccc(F)cc2)C1 (configuration not stated)
50 µM
  Percent Effect: 31.97%

## Cc1cc(=O)cc(C(=O)NCCCc2ccncc2)o1
50 µM
  Percent Effect: 15.6%

## Cc1c(C(=O)NC(C)C)nnn1Cc1ccccc1
50 µM
  Percent Effect: 17.24%

## C=C/C=c1\c(=C/C)oc2c(NCc3ccccc3)nc(C)nc12
10 µM
  Percent Effect: 54.55%

## Nc1nc(O)cc(N2CCC(c3cc(Cc4ccccc4)n[nH]3)CC2)n1
10 µM
  Percent Effect: 2.428%

## COC(=O)c1ccc(NS(=O)(=O)c2cnc(NC(C)=O)s2)cc1
10 µM
  Percent Effect: 53.94%

## CN(C)[C@@H]1CN(C(=O)c2cccn2C)C[C@H]1CO
50 µM
  Percent Effect: -4.756%

## CC(=O)Nc1ccccc1CN
50 µM
  Percent Effect: -1.882%

## CNc1oc(-c2ccc(S(=O)(=O)N(C)C)o2)nc1C#N
10 µM
  Percent Effect: 44.93%

## CCOCCSc1nnnn1CC1CCCO1 (configuration not stated)
50 µM
  Percent Effect: 4.057%

## CN1CCC(NC(=O)c2ccc3ncccc3c2)C1=O (configuration not stated)
50 µM
  Percent Effect: 1.515%

## COc1ccc2c(c1)CCCC2N (configuration not stated)
50 µM
  Percent Effect: 9.435%

## CCOc1ccc(C(=O)N2CCC(N)CC2)cc1
50 µM
  Percent Effect: 56.89%

## Cc1cn(-c2ccc(C#N)cc2)nc1N
50 µM
  Percent Effect: -9.418%

## CC(N)(CO)c1ccc(Br)cc1 (configuration not stated)
50 µM
  Percent Effect: 5.046%

## Cc1ccccc1C1(O)CCN(Cc2ncc[nH]2)C1 (configuration not stated)
50 µM
  Percent Effect: -4.711%

## CNCC(=O)Nc1ccc(C)cc1C(=O)N(C)C
50 µM
  Percent Effect: -7.454%

## CNC1CCN(c2cc(OC)cc(OC)c2)C1 (configuration not stated)
50 µM
  Percent Effect: -16.53%

## CCC1=NC(SCC(=O)c2ccc(Cl)cc2)c2cc(CC)sc2N1 (configuration not stated)
10 µM
  Percent Effect: 23.77%

## CC(C)(NC(=O)c1ccc(-c2ccc(F)cc2)s1)C(N)=O
10 µM
  Percent Effect: 16.31%

## Cc1cnn(-c2cncc(C(N)=O)c2)c1
10 µM
  Percent Effect: 0.2718%

## c1ccc(-c2noc(CN3CCOC(Cn4cccn4)C3)n2)nc1 (configuration not stated)
10 µM
  Percent Effect: 4.093%
